High-throughput results as filed in PubChem BioAssay.
RORgamma inh: blocks mouse ROR gamma transcriptional activity | 5.4% of 310,000 active | P51450 | Potency, µM (series often up to 53.6 µM), hits mostly inhibitors | Drosophila S2 Gal4-RORgamma UAS-luciferase reporter, 20 h | AID 2551; also: nearly all actives have a fitted effect of over 60% in size
Target sequence (P51450 whole entry, looked up, the tested form may be a part): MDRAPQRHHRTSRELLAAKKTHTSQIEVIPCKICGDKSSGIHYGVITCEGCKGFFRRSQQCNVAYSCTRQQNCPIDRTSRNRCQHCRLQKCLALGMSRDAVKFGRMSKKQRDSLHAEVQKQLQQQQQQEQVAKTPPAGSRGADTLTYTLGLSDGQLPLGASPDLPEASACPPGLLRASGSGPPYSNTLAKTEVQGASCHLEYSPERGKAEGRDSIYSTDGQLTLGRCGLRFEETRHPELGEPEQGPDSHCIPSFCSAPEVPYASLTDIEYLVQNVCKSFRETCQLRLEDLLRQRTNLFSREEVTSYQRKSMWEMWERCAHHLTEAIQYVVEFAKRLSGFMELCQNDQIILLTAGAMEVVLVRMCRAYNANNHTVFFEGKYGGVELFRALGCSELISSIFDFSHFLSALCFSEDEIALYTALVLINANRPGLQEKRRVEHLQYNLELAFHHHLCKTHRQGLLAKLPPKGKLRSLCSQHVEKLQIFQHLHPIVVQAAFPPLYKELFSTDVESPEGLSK
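Luciferase reporter read in Schneider cells carrying Gal4-RORγ (mouse) and UAS-Photinus luciferase; cells given compound 1 h before 700 uM copper sulfate induction, then incubated 20 h at ambient temperature.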
Gal4-VP16 FLuc: inhibits Gal4-VP16 luciferase reporter, ROR gamma counter-screen. Drosophila S2 Gal4-VP16 UAS-luciferase, luminescence, 20 h. AID 2546. Potency, µM (doses to about 53.6 µM), most hits filed as inhibitors. 3.5% of 310,000 active;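 also: Gal4-VP16 expression switched on by copper sulfate through the metallothionein promoter; nearly all actives have a fitted effect of over 50% in size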
B2AR arrestin: recruits beta-arrestin to the human beta2-adrenergic receptor. beta-arrestin recruitment to beta2AR, cell-based reporter. 0.02% of 330,000 active. P07550. Potency, µM (titrated, usually from 46.1 µM), most hits filed as activators; also: nearly all actives have a fitted effect of over 65% in size
NPSR antagonist: antagonists of human neuropeptide S receptor cAMP signaling. CHO-NPSR cells, cAMP TR-FRET, antagonist mode. 1% of 220,000 active. AID 1461. Potency, µM (highest dose often 38.3 µM), usual class: inhibitors. Q6W5P4; also: nearly all actives have a fitted effect of over 50% in size
Numbers stand for hits; i = inactive; ? = inconclusive; nt = not tested or not shown; [ ] = another dose, or the depositor's remark. An excerpt weighted towards active compounds, which were near 5.7% of everything screened. Calls follow the shape of the dose curve; as a rule, active = well fitted curve in the direction sought with a large enough effect; inconclusive = small, poorly fitted or top-dose-only effect, or another doubt; inactive = no such curve, though single readings can be large; an effect the other way counts as inactive or inconclusive.

SMILES	RORgamma inh	Gal4-VP16 FLuc	B2AR arrestin	NPSR antagonist
COc1ccccc1-c1cc(C(F)(F)F)nc(S(=O)(=O)CCCC(=O)NC(C)C)n1	4.5µM	7.1µM	i	?
COC(=O)c1ccccc1NC(=S)N1CCN(c2ccccn2)CC1	i	i	i	i
Cc1c(Cl)cccc1NC(=S)NN1CCOCC1	10µM	?	i	i
CCN(CC)S(=O)(=O)c1ccc(OC)c(NC(=O)c2ccc(-n3cncn3)c([N+](=O)[O-])c2)c1	nt	nt	i	nt
COc1ccc(/C=C/c2nc3cc(-c4ccccc4)ccc3o2)cc1O	31.6µM	?	i	?
O=C(NCCc1nnc2ccc(SCC(=O)N3CCCC3)nn12)c1ccccc1	i	i	i	nt
Cc1cnc(C(=O)Nc2nc(-c3ccccc3)cs2)cn1	4.5µM	4.5µM	i	i
COc1cccc2sc(Nc3nnc(-c4ccccc4Cl)o3)nc12	2µM	2.51µM	i	i
CCSc1nc2sc3c(c2c(=O)[nH]1)CCc1ccccc1-3	?	i	i	?
CCc1ccc(/C=N/n2c(COc3ccccc3)n[nH]c2=S)cc1	0.89µM	?	i	nt
COc1cc(SC)ccc1C(=O)Nc1ccc(C)cc1C	i	i	i	i
C[C@H](NC(=O)c1nc[nH]c1C(=O)NCC(=O)OC(C)(C)C)C(=O)OC(C)(C)C	13µM	?	i	i
Cn1c(=O)c2c(nc(NCc3ccc4c(c3)OCO4)n2Cc2ccccc2F)n(C)c1=O	i	18µM	i	i
O=C(CCSc1ccccn1)c1ccccc1	20µM	?	i	i
CN1CCN(C(=O)c2cc3ccccc3cc2O)CC1	nt	nt	i	nt
Cc1cccc(-n2c(-c3ccccc3)c[nH]c2=S)c1C	2.2µM	7.1µM	i	nt
O=C(Nc1nccs1)c1ccc(Br)c(S(=O)(=O)N2CCCC2)c1	?	?	i	nt
O=c1c(-c2ccccc2)nc2cnc(N3CCNCC3)nc2n1-c1ccccc1	i	i	nt	nt
COc1ccc(/C=N/N=C2/NC(=O)C(CC(=O)O)S2)cc1OS(=O)(=O)c1ccccc1 (stereo not drawn)	i	i	i	i
COc1cc2nc(=S)n3[nH]c(CCn4nc(C)cc4C)nc3c2cc1OC	0.056µM	0.089µM	i	i
COc1ccc(C)cc1NC(=O)CSc1nnc(COc2ccccc2)n1Cc1ccco1	i	?	i	?
CCN(c1ccccc1)S(=O)(=O)c1ccc(NC(=O)c2nc(S(C)(=O)=O)ncc2Cl)cc1	6.3µM	3.2µM	i	nt
N#Cc1ccc(CS(=O)(=O)c2nnnn2-c2ccccc2)cc1	?	i	nt	nt
S=c1nccc(-c2ccc(Cl)cc2)[nH]1	2.8µM	5µM	i	i
CCS(=O)(=O)c1ncc(Cl)c(C(=O)Nc2ccc(S(=O)(=O)N(C)c3ccccc3)cc2)n1	2.8µM	2.8µM	i	nt
SMILES	RORgamma inh	Gal4-VP16 FLuc	B2AR arrestin	NPSR antagonist
CCC(C)(C)OC	i	?	nt	nt
C=CCn1c(-c2ccoc2)n[nH]c1=S	11.2µM	17.8µM	i	i
[O][C@H]1[C@@H](O)[C@@H](CO)O[C@@H](O[C@@H]2[C@@H]3OC[C@H]2O[C@H](O[C@@H]2[C@@H](O)[C@H](C[C@@H]4[C@@H]5OC[C@H]4O[CH][C@@H]5O)O[C@H](CO)[C@@H]2OS(=O)(=O)O)[C@@H]3OS(=O)(=O)O)[C@@H]1O	i	i	nt	nt
CC(C)(C)c1ccc(/C=C/C(=O)N2CCc3ccccc3C2)cc1	?	1µM	i	i
Cc1c(CCOC(=O)c2cc([N+](=O)[O-])cc([N+](=O)[O-])c2)sc[n+]1CC(=O)c1ccc(Br)cc1	4µM	i	i	?
Cc1ccccc1NC(=O)c1nnn(-c2ccc3c(c2)OCCO3)c1N	0.63µM	?	i	nt
Cc1ccccc1-c1cncnc1NCc1cccnc1	i	i	nt	nt
CC(C)C[C@H](NC(=O)c1[nH]cnc1C(=O)Nc1ccc(Cl)cc1)C(=O)OC(C)(C)C	2.8µM	4µM	i	?
COc1cccc(Cn2c(=O)c(-c3ccccc3)nc3cnc(N4CCNCC4)nc32)c1	i	i	nt	nt
Cn1c(-c2csc(-c3ccccc3)n2)n[nH]c1=S	i	i	?	i
COc1cccc(CNC(=S)Nc2cc(C)ccc2C)c1	3.2µM	6.3µM	i	i
Cc1cc2nc(C3CCCN(C(=O)NCc4ccccc4)C3)[nH]c2cc1C (stereo not drawn)	i	i	i	i
O=C(/C=C/C(=O)N1CCc2ccccc2C1)N1CCc2ccccc2C1	?	20µM	i	i
CCN(CC)S(=O)(=O)c1cc(C(=O)OCC(=O)Nc2ccc(-c3nc4ccc(C)cc4s3)cc2)ccc1F	12.6µM	8.91µM	i	i
CC(C)C[C@@H](C(=O)N[C@@H](Cc1c[nH]c2ccccc12)C(N)=O)N1C[C@]2(CCCN2C(=O)[C@H](Cc2ccccc2)NC(=O)[C@H](Cc2ccccc2)NC(=O)[C@H](CCC(N)=O)NC(=O)[C@H](CCC(N)=O)NC(=O)[C@@H]2CCCN2C(=O)[C@H](CCCCN)NC(=O)[C@@H]2CCCN2C(=O)[C@@H](N)CCCNC(=N)N)CC1=O	i	i	nt	nt
C[C@@H]1CC=C[C@H]2[C@H]1C(=O)N(Cc1ccccc1)[C@H]2c1ccc2ccccc2c1Br	?	?	i	10µM
CC1CCN(S(=O)(=O)c2ccc(C(=O)Nc3nnc(C4CC4)o3)cc2)CC1	0.35µM	0.32µM	i	nt
CC1C/C(=C/c2ccncc2)C(=O)/C(=C/c2ccncc2)C1 (stereo not drawn)	7.1µM	2.8µM	i	i
Fc1ccc(-n2c(CN3CCCCC3)n[nH]c2=S)cc1	?	i	i	i
CCc1cc2c(c(CC)n1)CCC(=O)N2Cc1ccc(-c2ccccc2-c2nn[nH]n2)cc1	i	i	nt	nt
COc1ccccc1-c1cc2nc(C)c(CCC(=O)NCc3ccc(F)cc3)c(C)n2n1	i	i	i	i
Cc1cc(Nc2cccc([N+](=O)[O-])c2)c2cccc(C)c2n1	i	i	i	i
CCCCCC(=O)NNC(=S)NC(=O)c1cccc([N+](=O)[O-])c1	3.55µM	5.01µM	i	i
COc1ccc(NC(=S)NNC(=O)COc2ccc(Cl)cc2Cl)cc1	?	i	i	i
CC(C)[C@@H](CC(=O)N[C@@H]1CCCC[C@H]1C(=O)N[C@H](CC(=O)N[C@@H](CCC(=O)O)CC(=O)O)Cc1ccccc1)NC(=O)C[C@H](Cc1ccccc1)NC(=O)[C@@H]1CCCC[C@H]1N	i	i	nt	nt
SMILES	RORgamma inh	Gal4-VP16 FLuc	B2AR arrestin	NPSR antagonist
Cc1nc2ccc([N+](=O)[O-])cc2c(=O)n1Cc1ccccc1Br	i	i	i	nt
C/C(=C\CO)CCO	i	i	nt	nt
O=C(Nc1ccc2nc3n(c(=O)c2c1)CCCCC3)c1c(F)ccc([N+](=O)[O-])c1F	i	7.9µM	i	nt
O=C(CCCN1C(=O)/C(=C\c2ccccc2)SC1=S)Nc1ccc(O)cc1	2µM	1.78µM	i	i
O=C(Nc1nnc(C2CC2)o1)c1ccc(S(=O)(=O)N2CCCCC2)cc1	0.89µM	0.56µM	i	nt
C(=N\Nc1nc2ccccc2[nH]1)/c1ccc2c(c1)OCO2	12.6µM	?	i	i
Cc1ccc(S(=O)(=O)N2CCN(c3ccnc4cc(Cl)ccc34)CC2)cc1C	i	?	i	i
CC(C)SCc1cc(N2CCCC2)nc(-c2ccccc2)n1	12.6µM	i	i	i
COCC(=O)N1CCC(Oc2ccc(C(=O)N3CCCCCC3)cc2)CC1	i	i	i	nt
CCc1ccc(C(=O)NC(=S)Nc2ccc(N3CCOCC3)cc2)cc1	5µM	18µM	i	i
